In the library only some 8.1% were active in any assay of this set; here they are far more common.
KB-3-1 cytotox – KB-3-1 parental cell cytotoxicity; KB-3-1 viability, CellTiter-Glo ATP luminescence, 72 h; Potency, µM (doses to about 46.1 µM), hits mostly cytotoxic; 400,000 tested, 1.4% active; AID 1347075; also: % is scaled to controls: 0 for no effect and ±100 for the full control effect; nearly all actives have a fitted effect of over 60% in size
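Screening of KB-3-1 cells (DMEM, 10% FBS, phenol-red free) ran from lowest to highest compound concentration; after 72 h at 37 °C viability was read luminescently and curves fitted.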
SW480 rerep – inducers of DNA re-replication in SW480 colon cancer cells | SW480 DNA re-replication, Hoechst DNA content imaging, 48 h | Potency, µM (top dose mostly 46.1 µM), inactives show at the highest dose re-replication activation, usual class: activators | 340,000 tested, 1.8% active | AID 624297; also: % of control where 0% means no effect; nearly all actives have a fitted effect of over 55% in size
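Image-based read-out: total Hoechst fluorescence of nuclei (405 nm excitation, 500-530 nm emission), with hits raising the fraction of high-intensity nuclei. SW480 colon cells incubated 48 hr with compounds at 37 C.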
MCF10A rereplic – DNA re-replication induction in MCF 10a cells | MCF 10A DNA re-replication, Hoechst nuclear intensity, 48 h | Potency, µM (highest dose often 46.1 µM), inactives show at the top dose activity, positive = re-replication, actives largely listed as activators | 350,000 tested, 2.9% active | AID 624296; also: % of control where 0% means no effect; nearly all actives have a fitted effect of over 50% in size
ELG1 DNA repair – blocks ELG1-dependent DNA repair in HEK293T cells; HEK293T ELG1-luciferase reporter, luminescence, 16 h; DNA damage induced by 5-fluorouridine; Potency, µM (series often up to 46.1 µM), for inactives: at the top dose activity change, negative = inhibition, hits mostly inhibitors; 330,000 tested, 2.3% active; also: % is scaled to controls: 0 for no effect and ±100 for the full control effect; nearly all actives have a fitted effect of over 55% in size
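Reporter activity after DNA damage by 5-fluorouridine is monitored. Compound-treated cells incubate 16 hr at 37 °C, then ONE-Glo is added for 30 min before luminescence reading.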
KB-V1 MDR tox – KB-V1 MDR subline cytotoxicity. Potency, µM (doses to about 46.1 µM), actives largely listed as cytotoxic. AID 1347076. KB-V1 MDR cells viability, CellTiter-Glo, 72 h. 400,000 tested, 3.4% active; also: % is scaled to controls: 0 for no effect and ±100 for the full control effect; nearly all actives have a fitted effect of over 60% in size
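Cytotoxicity toward P-gp-expressing KB-V1 cells was determined as loss of CellTiter-Glo luminescence after 72 h at 37 degrees C. Compounds were tested in quantitative HTS format across a concentration range, with curves fitted to normalized data.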
* = called active by the depositor; i = inactive; u = inconclusive; x = no result shown; ! = a repeat was not active; [ ] = remark or other dose. Calls follow the shape of the dose curve; as a rule, active = well fitted curve in the direction sought with a large enough effect; inconclusive = small, poorly fitted or top-dose-only effect, or another doubt; inactive = no such curve, though single readings can be large; an effect the other way counts as inactive or inconclusive. Potency is read from the fitted curve at half-maximal effect.

SMILES	KB-3-1 cytotox	SW480 rerep	MCF10A rereplic	ELG1 DNA repair	KB-V1 MDR tox
O=C(CN1CCC(C(O)(c2ccccc2)c2ccccc2)CC1)Nc1cc(Cl)ccc1Cl	i	u	-46%	6%	18µM*
O=C(O)c1cc(-c2cccs2)nn1-c1cccc(Cl)c1	i	3%	-2%	u	i
CCOC(=O)N1CCC(NC(=O)c2ccc3c(c2)sc2nc(-c4ccccc4)cn23)CC1	i	0%	u	3%	i
CN1CCN(C(=S)c2ccc(OCC(=O)Nc3cccc(C(F)(F)F)c3)cc2)CC1	i	0%[9.22 µM]	u	18µM*	u
COc1ccc(Cl)cc1C(=O)NCc1ccco1	i	-18%	-5%	u	i
CC(=O)c1cccc(S(=O)(=O)NCC(C)(C)N2CCOCC2)c1	i	-20%	-14%	1%	i
Cn1c(=O)c2c(nc(CN3CCc4ccccc4C3)n2Cc2ccccc2)n(C)c1=O	12µM*	-1%	u	16µM*	i
COC(=O)c1ccc(COc2ccccc2/C=C(\C#N)C(=O)Nc2c(C)cccc2C)cc1	u	24%	8.2µM*	26µM*	u
COc1ccc(F)cc1-c1cc(C(=O)N2CCc3ccccc3C2)[nH]n1	i	x	x	x	i
N#CC1(NC(=O)CSc2nc3ccccc3s2)CCCCC1	i	-2%	22%	2%	16µM*
CCc1cccc(CC)c1NC(=O)CSc1nc2ccc(N3C(=O)C4C5C=CC(C5)C4C3=O)cc2s1 (configuration not stated)	u	17%	u	u	2.6µM*
COc1ccc(CCNC(=O)C2CCN(Cc3nc(-c4ccccc4C)oc3C)CC2)cc1OC	u	2%	22%	u	7.3µM*
Cc1c(C(=O)O)sc2nc(/C=C/c3ccccc3OC(F)F)[nH]c(=O)c12	i	23µM*	26µM*	-3%	i
O=C(CN1C(=O)CC(c2ccco2)Sc2ccccc21)Nc1ccc2c(c1)OCCO2 (configuration not stated)	i	0%	1%	-18%	i
COc1ccc(-c2nc3ccc(N4CCCC4)cc3c(=O)[nH]2)cc1OC	u	11µM*	23µM*	-11%	u
Cc1ccc(S(=O)(=O)N(C)c2ccc(OCC(=O)Nc3nc4ccccc4s3)cc2)cc1	u	7%	8%	u	2.9µM*
CCc1ccc(NC(=O)c2ccnc(C(C)(C)C)c2)cc1	i	-14%	-3%	-4%	21µM*
CS(=O)(=O)c1ccc(NC(=O)c2cccc(S(=O)(=O)N3CCN(Cc4ccccc4)CC3)c2)cc1	u	0%	u	u	u
CCC(C)NC(=O)Cn1c(=O)n(Cc2ccc(C(=O)NCCCOC)cc2)c(=O)c2ccccc21 (configuration not stated)	i	x	x	x	i
CSc1nnc(C)c(/C=C/NOCc2cccc(F)c2)n1	i	2%	20%	3%	i
Nc1sc2c(c1C(=O)NCCc1ccccc1)CCCC2	i	x	x	x	u
O=C(CCC(=O)OCC(=O)c1ccccc1)Nc1cccc2cccnc12	i	18µM*	16µM*	1%	i
CCc1cccc(NC(=O)c2cccc3c2C(=O)N(CC2CCCO2)C3)c1 (configuration not stated)	i	0%	-2%	u	i
CCOc1ccc(/C=C/c2ccnc3ccccc23)cc1OCC	i	x	x	x	u
CN(C)C1=NCCN1CCCCc1ccccc1	i	-7%	0%	6%	i
SMILES	KB-3-1 cytotox	SW480 rerep	MCF10A rereplic	ELG1 DNA repair	KB-V1 MDR tox
CCOC(=O)c1ccc(NC(=S)NN2CCOCC2)cc1	i	-1%	23µM*	u	i
CN(C)CCCN1c2ccccc2Sc2ccc(Cl)cc21	u	u	u	-28%	13µM*!
CCc1cc2c(=O)c(-c3nc4ccccc4[nH]3)coc2c(CN2CCCCC2)c1O	i	-23%	17%	u	i
CCCCCc1ccc(OCCCC[n+]2ccccc2)c(CCCCC)c1	u	u	23µM*	13µM*	u
Cc1ccc(O)c(C(=O)CC(=O)c2ccc(Cl)cc2)c1	u	u	u	u	i
NS(=O)(=O)c1ccc(NC(=O)c2ccc(F)cc2F)c(NC(=O)c2ccc(F)cc2F)c1	i	-1%	-5%	6%	i
Cc1cccc(CNC(=O)CCCN2C(=O)CCn3nc(-c4cccn4C)cc32)c1	i	x	x	x	i
COc1ccc(C)cc1NS(=O)(=O)c1ccc(-c2cnc(C3CC3)o2)cc1	0.21µM*	0.13µM*	u	-1%	u
CCSc1nnc(C)c2ccccc12	i	0%	3%	12%	u
Cc1ccc(C)c(NC(=O)C2(C)CC3c4ccccc4C2c2ccccc23)c1 (configuration not stated)	i	13%	0%	12%	i
CNC[C@@H](C)NC[C@@H](Cc1ccccc1)NCCc1ccccc1	u	0.37µM*	-35%	6%	i
CCOC(=O)C1=C(Nc2ccccc2)CC(C)(O)C(C(=O)OCC)C1c1ccc(Br)cc1 (configuration not stated)	u	u	5%	u	23µM*
COc1ccc(/C=N/NC(=O)c2cccc(C(=O)N/N=C/c3ccc(OC)c(OC)c3)n2)cc1OC	i	7%	8%	u	i
CCCCn1c(=O)nc2n(-c3ccccc3)c3ccccc3cc-2c1=O	u	-7%	-8%	-1%	10µM*
CCCN(CCC)S(=O)(=O)c1ccc(C(=O)Nc2nnc(-c3cc(OC)cc(OC)c3)o2)cc1	u	24%	u	1.5µM*	u
CCOC(=O)c1cc(NC(=O)C2CCCO2)cc(C(=O)OCC)c1 (configuration not stated)	i	-11%	1%	7%	13µM*
O=C(Cn1cnc2ccccc2c1=O)N1CCN(Cc2ccccc2)CC1	i	-5%	-4%	-3%	23µM*
COc1ccc(N2CCN(Cc3nc4c(c(=O)n(C)c(=O)n4C)n3C(C)C)CC2)cc1	16µM*	x	x	x	i
